# Results as given in paper PMC5540273 (PLoS ONE, 2017).
# Values joined by “and” are separate entries in the source; they are usually repeats but may differ in a detail not shown here. Identical values can stand only once. Like-named read-outs stand apart in the source and are kept apart here.
# Columns and labels:
# [1] = system: TSSK3; conditions: concentration: 1 μM, replicates: in singlicate, n = 1
# [2] = system: TTK; conditions: concentration: 1 μM, replicates: in singlicate, n = 1
# [3] = system: TXK; conditions: concentration: 1 μM, replicates: in singlicate, n = 1
# [4] = system: TYK2(JH1domain-catalytic); conditions: concentration: 1 μM, replicates: in singlicate, n = 1
# [5] = system: TYK2(JH2domain-pseudokinase); conditions: concentration: 1 μM, replicates: in singlicate, n = 1
# [6] = system: TYRO3; conditions: concentration: 1 μM, replicates: in singlicate; n = 1
# [7] = system: ULK1; conditions: concentration: 1 μM, replicates: in singlicate, n = 1
# [8] = system: ULK2; conditions: concentration: 1 μM, replicates: in singlicate, n = 1
# [9] = system: ULK3; conditions: concentration: 1 μM, replicates: in singlicate, n = 1
# [10] = system: T1, VEGFR2; conditions: concentration: 1 μM, replicates: in singlicate, n = 1
# T1 construct: gene KDR
# [11] = system: T2, VPS34; conditions: concentration: 1 μM, replicates: in singlicate, n = 1
# T2 construct: gene PIK3C3
# [12] = system: VRK2; conditions: concentration: 1 μM, replicates: in singlicate, n = 1
# [13] = system: WEE1; conditions: concentration: 1 μM, replicates: in singlicate; n = 1
# [14] = system: WEE2; conditions: concentration: 1 μM, replicates: in singlicate, n = 1
# [15] = system: WNK1; conditions: concentration: 1 μM, replicates: in singlicate; n = 1
# [16] = system: WNK2; conditions: concentration: 1 μM, replicates: in singlicate, n = 1
# [17] = system: WNK3; conditions: concentration: 1 μM, replicates: in singlicate, n = 1
# [18] = system: WNK4; conditions: concentration: 1 μM, replicates: in singlicate, n = 1
# [19] = system: T3, YANK1; conditions: concentration: 1 μM, replicates: in singlicate, n = 1
# T3 construct: gene STK32A
# [20] = system: T4, YANK2; conditions: concentration: 1 μM, replicates: in singlicate; n = 1
# T4 construct: gene STK32B
# 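Note: KINOMEscan kinase panel screen.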
smiles,measurement,setting,value
CC(C)Oc1ccc2c(-c3ccnc(Nc4ccc(N5CCN(C)CC5)cc4)n3)cnn2n1 [GW696155],%Inh,[1],96%
same,%Inh,[2],89%
same,%Inh,[3],13%
same,%Inh,[4],98%
same,%Inh,[5],99.4%
same,%Inh,[6],0%
same,%Inh,[7],99.9%
same,%Inh,[8],99.8%
same,%Inh,[9],100%
same,%Inh,[10],60%
same,%Inh,[11],96%
same,%Inh,[12],8%
same,%Inh,[13],30%
same,%Inh,[14],0%
same,%Inh,[15],12%
same,%Inh,[16],42%
same,%Inh,[17],52%
same,%Inh,[18],31%
same,%Inh,[19],0%
same,%Inh,[20],0%
Cc1nnc(-c2ccc(C)c(-c3ccc(C(=O)Nc4ccc(NS(C)(=O)=O)cc4)cc3)c2)o1 [GW702865],%Inh,[1],3%
same,%Inh,[2],0%
same,%Inh,[3],0%
same,%Inh,[4],20%
same,%Inh,[5],11%
same,%Inh,[6],0%
same,%Inh,[7],0%
same,%Inh,[8],0%
same,%Inh,[9],0%
same,%Inh,[10],9%
same,%Inh,[11],0%
same,%Inh,[12],0%
same,%Inh,[13],17%
same,%Inh,[14],0%
same,%Inh,[15],0%
same,%Inh,[16],1%
same,%Inh,[17],35%
same,%Inh,[18],26%
same,%Inh,[19],6%
same,%Inh,[20],0%
NCCNS(=O)(=O)c1ccc(-c2ccnc3[nH]ccc23)cc1 [GSK977617],%Inh,[1]; 1 µM,34% and 22%
same,%Inh,[2]; 1 µM,36% and 30%
same,%Inh,[3]; 1 µM,10% and 0%
same,%Inh,[4]; 1 µM,84% and 79%
same,%Inh,[5]; 1 µM,38% and 30%
same,%Inh,[6],0%
same,%Inh,[7]; 1 µM,93.8% and 83%
same,%Inh,[8]; 1 µM,39% and 33%
same,%Inh,[9]; 1 µM,64% and 35%
same,%Inh,[10]; 1 µM,7% and 24%
same,%Inh,[11]; 1 µM,90% and 80%
same,%Inh,[12]; 1 µM,13% and 7%
same,%Inh,[13],9%
same,%Inh,[14]; 1 µM,5% and 15%
same,%Inh,[15],0%
same,%Inh,[16]; 1 µM,7% and 0%
same,%Inh,[17]; 1 µM,8% and 15%
same,%Inh,[18]; 1 µM,0% and 5%
same,%Inh,[19]; 1 µM,36% and 0%
same,%Inh,[20],0%
O=C(NCCNc1ccnc(Nc2ccc(F)cc2)n1)c1cc2ccccc2s1 [GSK1379874],%Inh,[1],22%
same,%Inh,[2],0%
same,%Inh,[3],100%
same,%Inh,[4],0%
same,%Inh,[5],21%
same,%Inh,[6],0%
same,%Inh,[7],3%
same,%Inh,[8],0%
same,%Inh,[9],1%
same,%Inh,[10],0%
same,%Inh,[11],16%
same,%Inh,[12],0%
same,%Inh,[13],38%
same,%Inh,[14],5%
same,%Inh,[15],0%
same,%Inh,[16],0%
same,%Inh,[17],16%
same,%Inh,[18],39%
same,%Inh,[19],0%
same,%Inh,[20],0%
